Source: PubChem BioAssay
USP2a block: blocks human ubiquitin-specific protease USP2a | O75604 | USP2 core, Ub-CHOP2 coupled fluorogenic reporter, 485/531 | Potency, µM (doses to about 38.3 µM), inactives show at the top dose activity change, negative = inhibition, hits mostly inhibitors | hit rate 0.01% among 330,000;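 also: potency is read from the fitted curve at half-maximal effect; plate controls were DMSO wells for no effect and full inhibition by NEM control for full effect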
Target sequence (O75604 whole entry, looked up): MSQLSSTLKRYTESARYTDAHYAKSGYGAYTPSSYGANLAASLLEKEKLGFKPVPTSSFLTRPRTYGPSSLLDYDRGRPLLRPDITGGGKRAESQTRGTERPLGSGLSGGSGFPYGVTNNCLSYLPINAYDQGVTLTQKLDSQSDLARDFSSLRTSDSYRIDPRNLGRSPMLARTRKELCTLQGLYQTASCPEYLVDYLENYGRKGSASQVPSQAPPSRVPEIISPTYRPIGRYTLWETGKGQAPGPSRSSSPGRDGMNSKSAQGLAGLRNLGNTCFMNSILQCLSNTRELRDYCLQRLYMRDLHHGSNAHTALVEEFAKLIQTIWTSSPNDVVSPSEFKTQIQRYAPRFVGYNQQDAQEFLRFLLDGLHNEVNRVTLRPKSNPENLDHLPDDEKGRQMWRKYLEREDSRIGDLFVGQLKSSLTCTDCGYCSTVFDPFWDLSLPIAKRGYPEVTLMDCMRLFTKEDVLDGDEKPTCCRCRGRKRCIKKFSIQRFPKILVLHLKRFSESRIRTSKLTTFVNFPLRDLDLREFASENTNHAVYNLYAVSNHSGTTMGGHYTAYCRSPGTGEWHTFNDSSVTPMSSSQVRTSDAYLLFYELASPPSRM
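Deubiquitinase activity read as fluorescence (485/531 nm) after Ub-CHOP2 cleavage activates the enterokinase reporter on its substrate; USP2 core 10nM, Ub-CHOP2 and substrate 25nM each, 30min compound preincubation then 60min RT; data normalized to NEM, curves fitted.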
S2 tox: cell viability loss in ATXN counter-screen; S2 cells (HEK-293 line with an ATXN2-luciferase reporter) viability, CellTiter-Fluor protease fluorescence, 24 h; Potency, µM (doses to about 56.7 µM), most hits filed as cytotoxic; hit rate 0.49% among 400,000; also: potency is read from the fitted curve at half-maximal effect; nearly all actives have a fitted effect of over 40% in size
ATXN2 expr inh: reduces ATXN2 reporter expression in HEK-293 cells. HEK-293 ATXN2-luciferase reporter, luminescence, 24 h. hit rate 0.72% among 360,000. Potency, µM (series often up to 57 µM), inactives show at the highest dose activity change, negative = inhibition, most hits filed as inhibitors. AID 1745845; also: potency is read from the fitted curve at half-maximal effect; % is scaled to controls: 0 for no effect and ±100 for the full control effect; nearly all actives have a fitted effect of over 55% in size
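qHTS (up to 57 uM final) was run with 24 h compound exposure of reporter cells at 37 °C. Each well was multiplexed: SteadyGlo luminescence measured ATXN2-luciferase expression after a fluorogenic Gly-Phe-AFC viability readout (25 uM final).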
IL-1B inflam inh: inflammasome signaling inhibition, IL-1 beta readout; THP-1 LPS/ATP IL-1B secretion, AlphaLISA, 16 h; stronger effect = lower value; activity change, % at 57.5 µM; hit rate 4.7% among 360,000; in the data active = activity change below about -50%; inconclusive = mostly about -30% to -49%; also: % is scaled to controls: 0 for no effect and ±100 for the full control effect
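THP-1 cells pretreated 1 hr with compounds (up to 57.5 uM final), then stimulated with LPS (250 ng/mL final) plus ATP (1.25 mM final); secreted IL-1B measured by AlphaLISA after 16 hr, decreased signal indicating inhibition.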
USP1 inh: USP1/UAF1 (human) deubiquitinase inhibition; recombinant USP1/UAF1, Ub-Rhodamine cleavage fluorescence; AID 743255; Potency, µM (titrated, usually from 57.1 µM), for the others: at the highest dose activity change, negative = inhibition, hits mostly inhibitors; hit rate 0.23% among 390,000; O94782; also: potency is read from the fitted curve at half-maximal effect; % is scaled to controls: 0 for no effect and ±100 for the full control effect; nearly all actives have a fitted effect of over 60% in size
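USP1/UAF1 complex at 1 nM was preincubated with compound for 15 min at room temperature, then Ub-Rho substrate (150nM final) was added. Fluorescence (480/540 nm) was read kinetically, 6 reads every 60 seconds.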
* = called active by the depositor; i = inactive; ? = inconclusive; . = not tested or not shown; ! = not active in a repeat. This is a sample that favours compounds with a hit; in the whole collection about 4.8% have one here. Unless noted, calls follow the shape of the dose curve; as a rule, active = well fitted curve in the direction sought with a large enough effect; inconclusive = small, poorly fitted or top-dose-only effect, or another doubt; inactive = no such curve, though single readings can be large; an effect the other way counts as inactive or inconclusive.

SMILES	USP2a block	S2 tox	ATXN2 expr inh	IL-1B inflam inh	USP1 inh
COc1ccc(Oc2c(Cl)cnn(-c3ccc(F)cc3)c2=O)cc1	3%	i	-22%	-112*	2%
O=C(CCl)c1ccc2c(c1)CCN2C(=O)C1CC1	-1%	.	.	.	.
CCCCNC(=O)c1cnn2c(C)c(Cc3c(C)cc(C)cc3C)c(C)nc12	.	?	-32%	.	-19%
Cc1ccc(C(C)C)c(OCCn2ccnc2C)c1	-1%	i	-4%	3	-17%
COc1cc2c(cc1OC)C(C)N(C(=O)Nc1cc(C)cc(C)c1)CC2 (stereo not given)	-1%	?	.	35	-22%
CCCCC1CN(CCNC(=O)c2ccccn2)Cc2ccccc2O1 (stereo not given)	.	i	.	.	.
CCOc1c(Br)cc(/C=C(\C#N)C(=O)NC2CC2)cc1OC	0%	i	-4%	-13	-14%
Cc1nc2ccc(NC(=O)[C@H](C)N3C(=O)C4CC=CCC4C3=O)cc2s1 (stereo not given in full)	0%	i	.	33	-8%
O=C(Nc1cccc(-n2cnnn2)c1)c1ccc(C(F)(F)F)cc1	-1%	i	.	2	-7%
CSCCC(C(=O)NCc1ccccc1)n1c(C2CCN(C(C)=O)CC2)nc2ccccc21 (stereo not given)	.	.	.	-52*	.
CCN1CCCC1CNC(=O)c1cnn(-c2nccc(-c3ccccc3F)n2)c1C (stereo not given)	.	i	.	.	.
CCCCNc1c(-c2cccc(SC(C)CC)c2)nc2ccc(Cl)cn12 (stereo not given)	8%	i	0%	-2	-39%
O=C(Nc1nc(=O)c2ccccc2s1)c1ccc(F)cc1	3%	i	50%	-99*	-17%
CC(C)C(N)c1csc(Nc2ccc(C(=O)c3ccccc3)cc2)n1 (stereo not given)	.	?	?	-60*	.
CN(Cc1ccccc1)C1=CC(=[N+]2CCCCC2)CC(C)(C)C1	8%	i	?	-70*	-14%
Cc1cccc(N2CCN(C(=O)C3CCCCC3)CC2)c1C	0%	i	-26%	-65*	0%
CC(=O)N[C@@H](CC(=O)O)C(=O)O	-2%	?	-5%	-107*	-25%
CS(=O)(=O)c1ccc(C(=O)OCc2nnc(-c3ccc(Cl)cc3)o2)cc1[N+](=O)[O-]	-5%	.	?	-77*	-5%
OCC[C@@H]1C[C@H](O)[C@@H](O)[C@]2(OCc3ccc(CO)cc32)O1	.	i	7%	3	.
CS(=O)(=O)Nc1ccccc1C(=O)Nc1cccc(Cl)c1	1%	i	-6%	23	-16%
Cn1c(=N)n(CC(=O)c2ccc(Cl)c(Cl)c2)c2ccccc21	-4%	?	.	?	1%
CN(C)CC/C=C1\c2cc(Cl)ccc2Sc2cc(F)c(F)cc21	.	i	-21%	-11	-15%
CCOc1ccccc1NC(=O)CSc1nc2ccccc2c2nc(CCn3cncc3C)nn12	.	28µM*	-1%	.	-18%
CC(C)(C)c1ccc(/C=C/C(=O)Nc2cccnc2)cc1	0%	i	101%	-52*	-18%
Cc1cc(=O)n(CCO)c(O)c1C#N	4%	i	2%	16	-10%
SMILES	USP2a block	S2 tox	ATXN2 expr inh	IL-1B inflam inh	USP1 inh
S=c1[nH]cnc2sc(Nc3ccccc3)nc12	0%	11µM*	.	-6	-13%
O=C(Nc1cccc(OC(F)(F)F)c1)C1Cc2c(-c3cccc(F)c3)ccnc2O1 (stereo not given)	.	?	?	-89*	.
CCOC(=O)C1=C(COC(=O)c2cc(S(=O)(=O)N3CCOCC3)ccc2F)NC(=O)NC1C (stereo not given)	.	i	-10%	-95*	-6%
COc1ccc(OC)c(CCNC(=O)Cn2nc(C)c3c(C)n(-c4ccc(C)cc4)nc3c2=O)c1	1%	i	-34%	-67*	-25%
COc1cc(=O)n2c(c1C(=O)N(C)Cc1nonc1C)CCN(Cc1ccc(F)cc1)CC2	.	i	.	.	.
COc1ccc2oc(=O)c(-c3csc(Nc4cccc(O)c4)n3)cc2c1	-1%	i	32%	-79*	?
COc1ccc(C(=O)NCC(=O)OCC(=O)NCc2ccc3c(c2)OCO3)cc1	-6%	?	-20%	10	-6%
CCCCCCCCCCCCCCCCn1cc[n+](C)c1	-28%	20µM*	14µM*!	-96*	?
